Data published in PubChem BioAssay AID588726 (The Scripps Research Institute Molecular Screening Center, 2011).
Screen size: about 360,000 compounds; about 8,200 (2.3%) were called active. No stated cut-off is given here; in the data, active means inhibition above about 27%; inactive means the rest. The entries come from a sample that favours actives as a whole.

Target: Fructose-bisphosphate aldolase (Mycobacterium tuberculosis (strain ATCC 25618 / H37Rv)) (UniProt P9WQA3)
Assay: M. tuberculosis aldolase activity blockers – biochemical, fluorescence, strain H37Rv, primary screen (AID 588726);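 further: 0% = vehicle and 100% = reference inhibitor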
Conditions: purified M. tuberculosis FBA, fluorescence read-out, at 1 µM, stronger effect = higher value

Chain of Fructose-bisphosphate aldolase (Mycobacterium tuberculosis (strain ATCC 25618 / H37Rv)) (P9WQA3 whole entry, looked up): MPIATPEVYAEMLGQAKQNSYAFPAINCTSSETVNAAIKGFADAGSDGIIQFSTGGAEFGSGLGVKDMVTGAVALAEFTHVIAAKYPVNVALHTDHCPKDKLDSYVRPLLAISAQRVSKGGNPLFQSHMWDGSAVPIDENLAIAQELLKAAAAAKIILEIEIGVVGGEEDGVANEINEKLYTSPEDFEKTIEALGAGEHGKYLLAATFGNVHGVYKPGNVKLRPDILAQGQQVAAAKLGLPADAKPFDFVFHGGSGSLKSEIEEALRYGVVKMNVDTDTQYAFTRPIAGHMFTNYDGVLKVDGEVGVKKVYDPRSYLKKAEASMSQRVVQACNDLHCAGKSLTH

Structure (SMILES) | inhibition
Cc1ccc(OCC(=O)NC(C)c2ccccc2)c([N+](=O)[O-])n1 (centres undefined) | -3.72% (inactive)
CC1(C(=O)NCc2ccc(F)c(F)c2)Cc2c(-c3ccc4c(c3)OCO4)ccnc2O1 (centres undefined) | 44.6% (active)
COc1ccc(C(=O)CN2C(=O)NC3(CCc4ccccc43)C2=O)c(OC)c1 (centres undefined) | 1.92% (inactive)
C=CCn1c(C(C)NC(=O)CC)nc2ccccc21 (centres undefined) | 3.68% (inactive)
C[C@]1(C(=O)NCCc2c[nH]c3ccccc23)C=C[C@@H](Cc2ccccc2)N1C(=O)c1ccccc1 | -0.23% (inactive)
Cc1ccccc1CSc1nnc(Cn2c(=O)sc3ccccc32)n1C | 3.39% (inactive)
CCc1nc2c(OCCOc3ccccc3)cccn2c1N(C)C(=O)c1ccc(OC)cc1 | 1.06% (inactive)
Cc1ccc2c(cnn2C(=O)CCC(=O)NC2CCCC2)c1 | 2.86% (inactive)
COc1ccc2oc(=O)c(C(=O)NCc3ccccn3)cc2c1 | 82.7% (active)
CCOc1ccc(C(=O)Nc2c3c(nn2-c2ccccc2)CS(=O)(=O)C3)cc1 | 0.76% (inactive)
CCOc1ccc2nc(NCCNS(=O)(=O)c3ccccc3)c(C#N)cc2c1 | 40.1% (active)
COc1ccccc1NC(=O)COC(=O)COc1ccccc1F | -0.62% (inactive)
COc1cc2c(cc1OC)CC1(CCCCC1)N=C2 | 45% (active)
COc1ccc(N(CC(=O)Nc2ccc(F)c(F)c2)S(=O)(=O)c2c(C)[nH]c(=O)[nH]c2=O)cc1 | 0.84% (inactive)
CC(C)CCNc1nc(N2CCCC2)c2c(c1C#N)CCN(C)C2 | 4.23% (inactive)
CCOC(=O)c1c(C)oc2cc(Br)c(OCC(N)=O)cc12 | 5.33% (inactive)
CCN(CC)CCCNC(=S)N(CCO)Cc1cc2cc3c(cc2[nH]c1=O)OCO3 | 13.2% (inactive)
CC(C)(C)NC(=O)NC(=O)COC(=O)C1(C)CC1(Cl)Cl (centres undefined) | 0.89% (inactive)
CCOC(=O)C1CN(S(=O)(=O)c2ccc(OC)cc2)c2cc(Cl)ccc2O1 (centres undefined) | 2.59% (inactive)
Nc1nc2n(n1)C(c1ccco1)CC(c1ccc(Cl)c(Cl)c1)N2 (centres undefined) | 30.1% (active)

Structure (SMILES) | inhibition
CCOC(=O)CSc1nc(C)cc2c1C(=O)OC2 | -3.48% (inactive)
COc1ccc(OC)c(NC(=O)C2CCCN2S(=O)(=O)c2ccc3c(c2)CC(C)N3C(C)=O)c1 (centres undefined) | -1.84% (inactive)
Cc1cc(Cl)ccc1OCCCC(=O)NCc1ccccn1 | 1.44% (inactive)
COCCNC(=O)c1onc(CSc2cccc(C)c2)c1C(=O)O | 1.01% (inactive)
Cc1ccc(-c2cn3cc(C)ccc3n2)cc1 | 56% (active)
CCOc1ccc(N(CC(=O)Nc2ccccc2F)S(=O)(=O)c2c(C)[nH]c(=O)[nH]c2=O)cc1 | 0.28% (inactive)
CCn1c(SC)nc(O)c(C(c2ccc(OC)c(O)c2)c2c(O)nc(SC)n(CC)c2=O)c1=O | 0.76% (inactive)
O=C(COC(=O)c1ccc(S(=O)(=O)N2CCCCCC2)cc1)Nc1ccccc1C(F)(F)F | 4.5% (inactive)
CCOC(=O)c1c(-c2ccccc2)oc2ccc(OCC(=O)NN)cc12 | 58.4% (active)
CCOc1cc(/C=N/NC(=O)c2ccc(CSc3nncn3C)cc2)ccc1OCC(=O)N1CCOCC1 | -1.98% (inactive)
S=C(NC1CCCCC1)NN1CCOCC1 | -5.42% (inactive)
COC(=O)c1sc(N2CCN(Cc3ccccc3)CC2)nc1N | 1.57% (inactive)
Cc1cccc(C2c3c(n(C)c(=O)n(C)c3=O)N=C3c4ccccc4C(=O)C32)c1 (centres undefined) | -1.16% (inactive)
CO[C@H]1[C@@H]2C=CO[C@@H](O[C@H]3O[C@@H](CO)[C@H](O)[C@@H](O)[C@@H]3O)[C@@H]2[C@@]2(CO)O[C@@H]12 | 2.4% (inactive)
CCCCN(CCCC)CCC(O)c1cc2c(Cl)cc(Cl)cc2c2cc(C(F)(F)F)ccc12 (centres undefined) | -0.59% (inactive)
CCCCOc1ccc(-c2nnc(-c3ccco3)o2)cc1 | 46.1% (active)
CCCN(C(=O)COC(=O)CNS(=O)(=O)c1ccc(NC(C)=O)cc1)C1CCS(=O)(=O)C1 (centres undefined) | 1.9% (inactive)
O=C(CCN1C(=O)[C@@H]2Cc3ccccc3CN2C1=O)NCCc1ccccc1 | -6.76% (inactive)
O=C(CN1C(=O)NC2(CCCCC2)C1=O)NCCC1=CCCCC1 | 1.11% (inactive)
COC(=O)c1ccc(NC(=O)CSc2nncn2-c2cccnc2)cc1 | 0.47% (inactive)

Structure (SMILES) | inhibition
CCOC(=O)N1CCC(c2cc(=O)n(-c3ccccc3)[nH]2)CC1 | 2.04% (inactive)
Cc1ccc(N(CC(=O)NC2CCCCC2)C(=O)CCCC(=O)Nc2ccccn2)c(C)c1 | 3.51% (inactive)
Cc1ccc(S(=O)(=O)c2cc3c(=O)n4cccc(C)c4nc3n(CCc3ccccc3)c2=N)cc1C | -2.09% (inactive)
Cc1cccc(NC(=O)COc2ccc(Br)cc2C)n1 | 2.29% (inactive)
CC(Oc1cc2oc(=O)c3c(c2cc1Cl)CCCC3)C(=O)NCc1ccncc1 (centres undefined) | 26.1% (inactive)
CC(Sc1nnc(-c2ccccc2F)n1C1CC1)C(N)=O (centres undefined) | -0.8% (inactive)
Cc1cc(-c2ccccc2)nc(N2CCC(C(=O)NC34CC5CC(CC(C5)C3)C4)CC2)n1 | 170% (active)
N#CC1=C(N)Oc2[nH]c(=S)[nH]c(=O)c2C12C(=O)Nc1ccccc12 (centres undefined) | 126% (active)
COc1ccc(C(=O)NN2C(=O)C3C(c4ccccc4)C=CC(c4ccccc4)C3C2=O)cc1 (centres undefined) | 1.1% (inactive)
CCCCNC(=O)c1onc(CSc2cccc(OC)c2)c1C(=O)O | 1.62% (inactive)
CN(C)C(=O)N1CCNCC1 | 2.64% (inactive)
CCN(C(=O)COC(=O)c1c(C)nn(-c2ccccc2)c1Cl)c1c(N)n(Cc2ccccc2)c(=O)[nH]c1=O | -2.12% (inactive)
O=C(NCCN1CCOCC1)c1c(F)c(F)c(F)c(F)c1F | -2.22% (inactive)
CCOCCCNC(=O)c1cc2c(=O)n3ccccc3nc2s1 | 184% (active)
CCc1cc(=O)oc2c(C)c(OCC(=O)N3CC[C@@]4(O)CCCC[C@H]4C3)ccc12 | 36.8% (active)
CC1CCCCN1C(=O)CCS(=O)(=O)Cc1ccccc1 (centres undefined) | -0.22% (inactive)
CCCCC(NC(=O)c1cccc(Br)c1)C(=O)O (centres undefined) | 3.7% (inactive)
CCn1ccnc1CN1CCCC(C(=O)c2ccc3c4c(cccc24)CC3)C1 (centres undefined) | 8.92% (inactive)
Cc1ccc(NC(=O)CN2CCc3ccccc3C2)cc1C | 0.22% (inactive)
